# Experimental data published in article PMC7862700, “An all-to-all approach to the identification of sequence-specific readers for epigenetic DNA modifications on cytosine”.
# Experiments:
# Assay in all cases: DAPPL (digital affinity profiling via proximity ligation, sequencing); 10 mM Tris-HCl pH 7.5, 50 mM NaCl, 1 mM DTT, 4% glycerol, room temperature, 30 min; GST-TFs on glutathione beads, 16-mer random dsDNA library, 0.1% formaldehyde crosslink after washing; high values mean tight binding
# FEV = target: T1, FEV (Homo sapiens, UniProt Q99581 1-238); conditions: protein: recombinant; tags: N-terminal GST; dsDNA, one strand shown
# T1 sequence: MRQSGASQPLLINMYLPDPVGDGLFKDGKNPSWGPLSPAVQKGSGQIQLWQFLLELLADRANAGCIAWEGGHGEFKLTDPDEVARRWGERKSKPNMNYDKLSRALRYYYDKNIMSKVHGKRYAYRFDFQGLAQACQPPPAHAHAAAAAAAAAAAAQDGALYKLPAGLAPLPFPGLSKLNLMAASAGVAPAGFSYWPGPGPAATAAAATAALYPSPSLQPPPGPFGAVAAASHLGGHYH
# Procedure, shortened: (§1)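 Beads coated with glutathione captured GST-fused human transcription factors that had been expressed in yeast, and the factors were then given DNA barcodes and pooled with a tag-only sample. The pools were incubated with 200 nmole of a random double-stranded 16-mer DNA library in Tris/NaCl/DTT/glycerol buffer for 30 min at room temperature, washed, crosslinked with 0.1% formaldehyde and proximity-ligated with BsaI/T4 ligase at 37 °C for 1 h. PCR amplification and Illumina NextSeq500 sequencing came last. Binding signal is each hexamer's read frequency for a factor divided by its frequency for the tag-only sample.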
# ETV5 = ETV5 (Homo sapiens, UniProt P41161 1-510); conditions: protein: recombinant; tags: N-terminal GST; dsDNA, one strand shown
# Procedure, shortened: as §1
# HSF1 = HSF1 (Homo sapiens, UniProt Q00613 1-529); conditions: protein: recombinant; tags: N-terminal GST; chain copies: 3; dsDNA, one strand shown
# Procedure, shortened: as §1
# SPIC = target: T2, SPIC (Homo sapiens, UniProt Q8N5J4 1-248); conditions: protein: recombinant; tags: N-terminal GST; dsDNA, one strand shown
# T2 sequence: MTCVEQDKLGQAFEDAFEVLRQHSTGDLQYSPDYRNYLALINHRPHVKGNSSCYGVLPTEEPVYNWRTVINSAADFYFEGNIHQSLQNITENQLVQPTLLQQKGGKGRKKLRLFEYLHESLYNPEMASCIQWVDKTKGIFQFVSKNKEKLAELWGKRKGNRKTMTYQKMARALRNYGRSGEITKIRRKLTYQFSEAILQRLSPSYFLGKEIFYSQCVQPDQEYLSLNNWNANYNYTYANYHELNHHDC
# Procedure, shortened: as §1
# ELF4 = ELF4 (Homo sapiens, UniProt Q99607 1-663); conditions: protein: recombinant; tags: N-terminal GST; dsDNA, one strand shown
# Procedure, shortened: as §1
# ELK4 = target: T3, ELK4 (Homo sapiens, UniProt P28324-2 1-405); conditions: protein: recombinant; tags: N-terminal GST; dsDNA, one strand shown
# T3 sequence: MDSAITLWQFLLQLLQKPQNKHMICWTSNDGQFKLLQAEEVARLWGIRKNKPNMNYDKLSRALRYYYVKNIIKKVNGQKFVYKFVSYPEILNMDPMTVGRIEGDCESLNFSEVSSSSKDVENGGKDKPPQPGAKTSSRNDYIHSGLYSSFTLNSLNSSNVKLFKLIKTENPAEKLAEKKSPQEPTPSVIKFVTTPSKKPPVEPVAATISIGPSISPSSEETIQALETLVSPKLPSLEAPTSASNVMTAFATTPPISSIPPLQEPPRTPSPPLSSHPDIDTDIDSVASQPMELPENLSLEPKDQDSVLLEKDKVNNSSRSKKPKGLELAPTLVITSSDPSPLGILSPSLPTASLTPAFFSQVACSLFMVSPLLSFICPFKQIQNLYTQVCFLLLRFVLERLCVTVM
# Procedure, shortened: as §1
# ETV2 = target: T4, ETV2 (Homo sapiens, UniProt O00321 1-342); conditions: protein: recombinant; tags: N-terminal GST; dsDNA, one strand shown
# T4 sequence: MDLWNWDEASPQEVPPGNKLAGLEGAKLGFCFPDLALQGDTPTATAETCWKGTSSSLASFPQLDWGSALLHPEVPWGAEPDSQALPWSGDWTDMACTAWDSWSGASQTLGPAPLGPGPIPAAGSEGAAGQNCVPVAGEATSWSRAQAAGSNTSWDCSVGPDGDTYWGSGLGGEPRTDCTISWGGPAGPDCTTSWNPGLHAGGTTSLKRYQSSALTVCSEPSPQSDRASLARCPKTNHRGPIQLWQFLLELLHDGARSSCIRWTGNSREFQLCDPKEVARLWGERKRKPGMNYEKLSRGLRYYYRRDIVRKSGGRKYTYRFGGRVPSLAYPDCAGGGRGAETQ
# Procedure, shortened: as §1
# ELF3 = target: T5, ELF3 (Homo sapiens, UniProt P78545 1-371); conditions: protein: recombinant; tags: N-terminal GST; dsDNA, one strand shown
# T5 sequence: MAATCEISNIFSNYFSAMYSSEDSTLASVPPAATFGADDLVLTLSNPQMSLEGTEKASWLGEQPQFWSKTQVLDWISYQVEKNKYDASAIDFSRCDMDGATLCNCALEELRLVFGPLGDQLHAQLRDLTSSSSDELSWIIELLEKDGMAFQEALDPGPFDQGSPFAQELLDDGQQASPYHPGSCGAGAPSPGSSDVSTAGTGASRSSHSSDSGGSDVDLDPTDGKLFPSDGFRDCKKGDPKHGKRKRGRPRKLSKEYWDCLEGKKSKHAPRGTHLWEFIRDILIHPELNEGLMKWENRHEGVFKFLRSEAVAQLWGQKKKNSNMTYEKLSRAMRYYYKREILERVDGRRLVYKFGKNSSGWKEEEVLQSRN
# Procedure, shortened: as §1
# CRX = CRX (Homo sapiens, UniProt O43186 1-299); conditions: protein: recombinant; tags: N-terminal GST; dsDNA, one strand shown
# Procedure, shortened: as §1
# ETV1 = ETV1 (Homo sapiens, UniProt P50549 1-477); conditions: protein: recombinant; tags: N-terminal GST; dsDNA, one strand shown
# Procedure, shortened: as §1
# ERF = target: T6, ERF (Homo sapiens, UniProt P50548 1-548); conditions: protein: recombinant; tags: N-terminal GST; dsDNA, one strand shown
# T6 sequence: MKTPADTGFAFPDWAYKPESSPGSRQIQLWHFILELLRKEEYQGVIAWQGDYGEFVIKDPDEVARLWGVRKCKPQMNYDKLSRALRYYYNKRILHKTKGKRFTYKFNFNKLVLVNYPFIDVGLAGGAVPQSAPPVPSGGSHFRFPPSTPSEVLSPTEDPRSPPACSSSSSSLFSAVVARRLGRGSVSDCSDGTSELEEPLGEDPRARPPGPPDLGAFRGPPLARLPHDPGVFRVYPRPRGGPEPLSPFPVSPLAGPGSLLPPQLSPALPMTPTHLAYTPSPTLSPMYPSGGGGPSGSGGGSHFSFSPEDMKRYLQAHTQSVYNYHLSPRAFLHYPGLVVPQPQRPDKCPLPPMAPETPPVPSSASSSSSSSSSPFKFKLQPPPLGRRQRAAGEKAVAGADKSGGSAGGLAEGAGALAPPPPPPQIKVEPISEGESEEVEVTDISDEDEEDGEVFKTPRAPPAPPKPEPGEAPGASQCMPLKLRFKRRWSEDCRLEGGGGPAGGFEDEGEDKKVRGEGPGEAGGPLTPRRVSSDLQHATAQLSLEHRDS
# Procedure, shortened: as §1
# ETV3L = target: T7, ETV3L (Homo sapiens, UniProt Q6ZN32 1-361); conditions: protein: recombinant; tags: N-terminal GST; dsDNA, one strand shown
# T7 sequence: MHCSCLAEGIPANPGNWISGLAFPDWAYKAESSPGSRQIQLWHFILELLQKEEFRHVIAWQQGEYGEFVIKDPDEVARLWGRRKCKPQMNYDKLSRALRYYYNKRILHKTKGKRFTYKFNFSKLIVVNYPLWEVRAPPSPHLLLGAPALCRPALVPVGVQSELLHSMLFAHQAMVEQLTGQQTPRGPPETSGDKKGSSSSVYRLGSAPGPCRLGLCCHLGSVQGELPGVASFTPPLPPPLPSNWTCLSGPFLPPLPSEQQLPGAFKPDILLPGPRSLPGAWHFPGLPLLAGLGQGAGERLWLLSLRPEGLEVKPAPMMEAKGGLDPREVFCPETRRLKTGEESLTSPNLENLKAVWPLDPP
# Procedure, shortened: as §1
# ETS2 = target: T8, ETS2 (Homo sapiens, UniProt P15036 1-469); conditions: protein: recombinant; tags: N-terminal GST; dsDNA, one strand shown
# T8 sequence: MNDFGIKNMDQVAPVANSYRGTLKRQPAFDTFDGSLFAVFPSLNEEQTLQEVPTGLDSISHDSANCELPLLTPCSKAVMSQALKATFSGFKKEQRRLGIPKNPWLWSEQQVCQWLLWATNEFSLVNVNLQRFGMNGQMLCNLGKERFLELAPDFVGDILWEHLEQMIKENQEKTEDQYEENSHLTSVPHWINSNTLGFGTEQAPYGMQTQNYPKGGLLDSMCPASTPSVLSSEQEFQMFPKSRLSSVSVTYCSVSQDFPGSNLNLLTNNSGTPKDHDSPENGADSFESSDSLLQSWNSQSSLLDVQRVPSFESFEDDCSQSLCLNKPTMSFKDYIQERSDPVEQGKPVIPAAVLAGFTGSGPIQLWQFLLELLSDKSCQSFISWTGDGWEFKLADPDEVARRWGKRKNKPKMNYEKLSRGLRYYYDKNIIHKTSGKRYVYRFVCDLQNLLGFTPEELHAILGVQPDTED
# Procedure, shortened: as §1
# SPDEF = target: T9, SPDEF (Homo sapiens, UniProt O95238 1-335); conditions: protein: recombinant; tags: N-terminal GST; dsDNA, one strand shown
# T9 sequence: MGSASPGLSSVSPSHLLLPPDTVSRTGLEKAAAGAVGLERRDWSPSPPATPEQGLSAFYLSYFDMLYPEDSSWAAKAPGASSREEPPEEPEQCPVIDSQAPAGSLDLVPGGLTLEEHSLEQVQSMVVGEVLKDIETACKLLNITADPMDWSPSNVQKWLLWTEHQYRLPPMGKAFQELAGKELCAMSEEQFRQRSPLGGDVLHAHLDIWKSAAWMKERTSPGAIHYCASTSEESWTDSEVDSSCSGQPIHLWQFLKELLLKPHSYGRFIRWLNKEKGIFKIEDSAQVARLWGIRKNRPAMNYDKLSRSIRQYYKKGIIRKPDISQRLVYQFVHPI
# Procedure, shortened: as §1
# ETV7 = target: T10, ETV7 (Homo sapiens, UniProt Q9Y603 1-341); conditions: protein: recombinant; tags: N-terminal GST; dsDNA, one strand shown
# T10 sequence: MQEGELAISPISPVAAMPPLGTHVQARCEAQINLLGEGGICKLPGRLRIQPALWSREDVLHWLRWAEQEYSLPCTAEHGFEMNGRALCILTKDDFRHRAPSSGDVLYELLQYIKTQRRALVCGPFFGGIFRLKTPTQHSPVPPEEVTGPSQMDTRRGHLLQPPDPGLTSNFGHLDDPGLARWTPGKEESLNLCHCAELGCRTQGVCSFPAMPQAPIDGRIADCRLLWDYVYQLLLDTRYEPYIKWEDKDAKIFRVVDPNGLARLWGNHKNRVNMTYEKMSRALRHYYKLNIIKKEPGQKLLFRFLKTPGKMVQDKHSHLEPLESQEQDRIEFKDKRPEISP
# Procedure, shortened: as §1
# ELF5 = target: T11, ELF5 (Homo sapiens, UniProt Q9UKW6-2 1-255); conditions: protein: recombinant; tags: N-terminal GST; dsDNA, one strand shown
# T11 sequence: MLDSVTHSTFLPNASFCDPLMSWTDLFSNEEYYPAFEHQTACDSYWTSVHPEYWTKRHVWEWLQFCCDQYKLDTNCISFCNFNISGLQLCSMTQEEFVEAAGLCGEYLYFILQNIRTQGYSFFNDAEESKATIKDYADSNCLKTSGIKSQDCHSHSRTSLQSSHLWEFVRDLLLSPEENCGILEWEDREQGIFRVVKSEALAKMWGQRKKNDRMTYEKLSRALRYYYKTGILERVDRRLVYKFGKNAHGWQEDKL
# Procedure, shortened: as §1
# ETV3 = target: T12, ETV3 (Homo sapiens, UniProt P41162-2 1-143); conditions: protein: recombinant; tags: N-terminal GST; dsDNA, one strand shown
# T12 sequence: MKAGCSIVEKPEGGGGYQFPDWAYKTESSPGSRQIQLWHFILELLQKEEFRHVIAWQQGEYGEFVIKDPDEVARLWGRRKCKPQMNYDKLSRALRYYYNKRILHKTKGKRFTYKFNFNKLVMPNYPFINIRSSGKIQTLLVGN
# Procedure, shortened: as §1
# ETV6 = ETV6 (Homo sapiens, UniProt P41212 1-452); conditions: protein: recombinant; tags: N-terminal GST; dsDNA, one strand shown
# Procedure, shortened: as §1
# Chain of HSF1 (Q00613 whole entry): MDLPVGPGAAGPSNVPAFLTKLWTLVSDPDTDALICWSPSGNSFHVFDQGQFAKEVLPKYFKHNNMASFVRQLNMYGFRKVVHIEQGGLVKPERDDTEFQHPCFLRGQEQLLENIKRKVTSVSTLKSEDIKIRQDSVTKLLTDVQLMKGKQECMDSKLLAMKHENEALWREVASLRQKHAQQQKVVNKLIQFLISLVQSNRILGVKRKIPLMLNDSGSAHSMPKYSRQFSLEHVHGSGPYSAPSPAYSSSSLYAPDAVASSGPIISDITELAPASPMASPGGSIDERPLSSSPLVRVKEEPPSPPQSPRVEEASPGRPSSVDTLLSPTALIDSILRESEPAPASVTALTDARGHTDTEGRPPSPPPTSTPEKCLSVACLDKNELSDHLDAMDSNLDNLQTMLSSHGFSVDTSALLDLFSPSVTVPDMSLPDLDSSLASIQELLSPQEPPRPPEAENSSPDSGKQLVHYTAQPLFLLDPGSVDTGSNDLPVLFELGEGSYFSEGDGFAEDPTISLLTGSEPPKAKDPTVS
# Chain of CRX (O43186 whole entry): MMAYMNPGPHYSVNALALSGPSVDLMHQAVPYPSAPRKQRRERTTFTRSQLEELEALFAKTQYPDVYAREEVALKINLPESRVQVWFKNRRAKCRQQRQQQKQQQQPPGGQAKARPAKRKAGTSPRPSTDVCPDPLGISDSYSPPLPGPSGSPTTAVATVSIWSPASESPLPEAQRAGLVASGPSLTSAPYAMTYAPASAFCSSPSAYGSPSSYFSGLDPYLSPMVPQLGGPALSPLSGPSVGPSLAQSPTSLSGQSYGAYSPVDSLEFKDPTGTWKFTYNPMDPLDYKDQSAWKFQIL
# Chain of ELF4 (Q99607 whole entry): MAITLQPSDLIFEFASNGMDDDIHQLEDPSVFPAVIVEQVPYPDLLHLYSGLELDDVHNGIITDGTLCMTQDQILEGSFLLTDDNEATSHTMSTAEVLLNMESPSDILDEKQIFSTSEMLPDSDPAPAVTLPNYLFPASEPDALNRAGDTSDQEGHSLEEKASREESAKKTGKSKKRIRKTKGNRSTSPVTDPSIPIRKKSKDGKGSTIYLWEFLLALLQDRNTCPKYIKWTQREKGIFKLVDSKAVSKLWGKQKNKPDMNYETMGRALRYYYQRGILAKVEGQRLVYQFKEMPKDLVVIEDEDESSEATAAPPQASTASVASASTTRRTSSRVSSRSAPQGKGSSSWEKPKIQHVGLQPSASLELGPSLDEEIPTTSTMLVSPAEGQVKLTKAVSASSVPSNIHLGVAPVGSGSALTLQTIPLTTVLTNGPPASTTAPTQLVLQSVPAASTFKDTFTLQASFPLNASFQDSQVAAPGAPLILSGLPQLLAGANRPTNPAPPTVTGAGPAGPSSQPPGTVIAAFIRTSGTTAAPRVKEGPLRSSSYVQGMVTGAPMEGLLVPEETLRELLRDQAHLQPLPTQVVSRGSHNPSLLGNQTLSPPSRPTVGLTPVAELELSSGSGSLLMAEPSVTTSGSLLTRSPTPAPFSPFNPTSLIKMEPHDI
# Chain of ETV1 (P50549 whole entry): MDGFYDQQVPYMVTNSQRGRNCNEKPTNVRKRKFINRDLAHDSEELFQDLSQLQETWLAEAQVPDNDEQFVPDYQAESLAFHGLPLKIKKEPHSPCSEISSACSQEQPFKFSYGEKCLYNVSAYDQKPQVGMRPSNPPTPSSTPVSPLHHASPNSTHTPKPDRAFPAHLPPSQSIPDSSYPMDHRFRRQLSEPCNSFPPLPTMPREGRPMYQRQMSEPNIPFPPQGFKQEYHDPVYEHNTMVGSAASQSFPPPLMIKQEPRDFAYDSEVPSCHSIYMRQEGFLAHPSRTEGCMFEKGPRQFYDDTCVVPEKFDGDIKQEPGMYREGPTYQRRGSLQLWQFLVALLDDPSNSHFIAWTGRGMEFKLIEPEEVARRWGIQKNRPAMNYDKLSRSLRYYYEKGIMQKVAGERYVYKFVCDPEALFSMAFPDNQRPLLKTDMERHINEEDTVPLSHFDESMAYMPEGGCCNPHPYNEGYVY
# Chain of ETV5 (P41161 whole entry): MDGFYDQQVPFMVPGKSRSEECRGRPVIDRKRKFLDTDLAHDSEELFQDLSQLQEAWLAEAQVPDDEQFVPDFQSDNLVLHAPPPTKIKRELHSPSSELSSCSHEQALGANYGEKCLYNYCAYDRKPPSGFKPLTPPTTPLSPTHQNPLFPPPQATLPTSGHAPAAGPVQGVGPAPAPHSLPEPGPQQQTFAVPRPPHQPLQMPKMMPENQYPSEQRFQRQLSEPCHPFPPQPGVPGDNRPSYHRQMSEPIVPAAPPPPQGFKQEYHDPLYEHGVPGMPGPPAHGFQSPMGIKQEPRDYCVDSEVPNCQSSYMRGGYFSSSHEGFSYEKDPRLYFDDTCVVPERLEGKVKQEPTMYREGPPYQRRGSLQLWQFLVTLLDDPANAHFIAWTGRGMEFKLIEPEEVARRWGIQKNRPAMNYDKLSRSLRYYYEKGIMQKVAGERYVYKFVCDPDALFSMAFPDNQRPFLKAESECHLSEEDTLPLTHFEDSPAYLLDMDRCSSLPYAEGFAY
# Chain of ETV6 (P41212 whole entry): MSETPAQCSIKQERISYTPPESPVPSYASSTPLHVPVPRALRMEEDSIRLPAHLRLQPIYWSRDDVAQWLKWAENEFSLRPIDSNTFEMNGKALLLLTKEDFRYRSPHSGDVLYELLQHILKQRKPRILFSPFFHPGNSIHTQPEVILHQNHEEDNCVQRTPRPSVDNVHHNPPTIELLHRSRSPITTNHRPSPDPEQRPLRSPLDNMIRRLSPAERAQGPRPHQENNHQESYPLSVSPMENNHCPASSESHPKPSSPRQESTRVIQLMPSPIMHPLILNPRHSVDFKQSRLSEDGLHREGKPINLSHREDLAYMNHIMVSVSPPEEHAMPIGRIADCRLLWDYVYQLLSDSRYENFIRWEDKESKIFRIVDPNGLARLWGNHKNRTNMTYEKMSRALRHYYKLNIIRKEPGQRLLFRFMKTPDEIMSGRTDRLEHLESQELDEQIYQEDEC
sequence,measurement,setting,value
AATTGT,binding signal,FEV,"1.25 fold enrichment (6-mer frequency, TF over GST control)"
same,binding signal,ETV5,"1.2 fold enrichment (6-mer frequency, TF over GST control)"
same,binding signal,HSF1,"1.18 fold enrichment (6-mer frequency, TF over GST control)"
same,binding signal,SPIC,"1.26 fold enrichment (6-mer frequency, TF over GST control)"
same,binding signal,ELF4,"1.29 fold enrichment (6-mer frequency, TF over GST control)"
same,binding signal,ELK4,"1.14 fold enrichment (6-mer frequency, TF over GST control)"
same,binding signal,ETV2,"1.33 fold enrichment (6-mer frequency, TF over GST control)"
same,binding signal,ELF3,"1.31 fold enrichment (6-mer frequency, TF over GST control)"
same,binding signal,CRX,"1.17 fold enrichment (6-mer frequency, TF over GST control)"
same,binding signal,ETV1,"1.22 fold enrichment (6-mer frequency, TF over GST control)"
same,binding signal,ERF,"1.36 fold enrichment (6-mer frequency, TF over GST control)"
same,binding signal,ETV3L,"1.29 fold enrichment (6-mer frequency, TF over GST control)"
same,binding signal,ETS2,"1.31 fold enrichment (6-mer frequency, TF over GST control)"
same,binding signal,SPDEF,"1.21 fold enrichment (6-mer frequency, TF over GST control)"
same,binding signal,ETV7,"1.39 fold enrichment (6-mer frequency, TF over GST control)"
same,binding signal,ELF5,"1.35 fold enrichment (6-mer frequency, TF over GST control)"
same,binding signal,ETV3,"1.31 fold enrichment (6-mer frequency, TF over GST control)"
same,binding signal,ETV6,"1.26 fold enrichment (6-mer frequency, TF over GST control)"
